Data on 5 molecules can be found in PubChem BioAssay.

Active and inactive are the calls of the source. Unless noted, no rule for the calls is given here.

The nature of assay [1]: anti-His antibody binders, primary screen, artefact control for SMM control protein annotation, biochemical, small-molecule microarray, 635 nm fluorescence (AID 1128).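 Also: score merges feature fluorescence with signal-to-noise for each printed compound spot.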 The conditions noted are these: anti-His Alexa647 antibody binding, higher = more signal.
Assay [2] concerns Human papillomavirus type 1a E7 protein (residues 1-88). The experiment in a line: HPV1a E7 small-molecule binders, primary screen, biochemical, small-molecule microarray, residues 1-88, 635 nm (AID 1129). The note with it: small-molecule microarray binding, fluorescence 635 nm; higher = more signal.
In assay [3] the target is Focal adhesion kinase 1 (Homo sapiens) (UniProt Q05397). The experiment in a line: small-molecule microarray binders of FAK, primary screen, biochemical, 635/667 nm fluorescence, BSA, DTT (AID 1130).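 Also: composite of spot emission at 667 nm and signal to noise over triplicate slides.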 The note with it: PTK2 binding, 635 nm fluorescence, higher = more signal.
Focal adhesion kinase 1 (Homo sapiens), sequence (Q05397 whole entry, looked up): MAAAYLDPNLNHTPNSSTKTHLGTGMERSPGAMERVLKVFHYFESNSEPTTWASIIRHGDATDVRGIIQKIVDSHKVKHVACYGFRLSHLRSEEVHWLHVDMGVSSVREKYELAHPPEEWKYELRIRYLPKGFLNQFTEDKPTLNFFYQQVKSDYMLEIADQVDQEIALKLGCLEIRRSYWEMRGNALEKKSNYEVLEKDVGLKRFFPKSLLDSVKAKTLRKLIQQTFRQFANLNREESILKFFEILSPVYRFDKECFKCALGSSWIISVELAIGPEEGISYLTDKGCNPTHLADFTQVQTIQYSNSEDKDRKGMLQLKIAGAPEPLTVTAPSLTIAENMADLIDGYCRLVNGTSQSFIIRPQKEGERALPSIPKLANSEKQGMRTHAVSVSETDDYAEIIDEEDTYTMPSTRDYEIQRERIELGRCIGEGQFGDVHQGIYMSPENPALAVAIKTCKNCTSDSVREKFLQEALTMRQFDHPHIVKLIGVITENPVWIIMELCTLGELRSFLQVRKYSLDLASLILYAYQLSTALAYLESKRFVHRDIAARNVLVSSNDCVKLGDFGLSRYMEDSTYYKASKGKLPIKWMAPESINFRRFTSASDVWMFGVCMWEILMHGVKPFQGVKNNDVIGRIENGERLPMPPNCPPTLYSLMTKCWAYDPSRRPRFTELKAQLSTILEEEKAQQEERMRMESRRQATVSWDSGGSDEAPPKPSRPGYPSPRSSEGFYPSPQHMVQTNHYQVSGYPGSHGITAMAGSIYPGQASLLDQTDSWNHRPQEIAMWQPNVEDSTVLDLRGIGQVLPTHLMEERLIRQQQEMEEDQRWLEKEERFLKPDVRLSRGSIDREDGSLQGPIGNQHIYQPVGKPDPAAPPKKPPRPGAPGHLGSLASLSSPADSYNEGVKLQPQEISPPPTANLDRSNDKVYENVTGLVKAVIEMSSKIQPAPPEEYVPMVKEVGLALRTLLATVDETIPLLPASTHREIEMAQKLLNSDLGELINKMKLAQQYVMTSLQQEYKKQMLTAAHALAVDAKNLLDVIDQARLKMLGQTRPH
Assay [4] has as its system Fibrinogen (Alexa647-labelled). As to the kind of experiment: fibrinogen binders on compound microarrays, profiling panel, artefact control for SMM control-protein annotation, biochemical, small-molecule microarray, 635/667 nm fluorescence (AID 1131).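 Also: z-score merges 667 nm fluorescence with per-spot signal-to-noise over triplicate slides.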 The conditions noted are these: fibrinogen-A647 binding fluorescence, higher = more signal.
Assay [5] addresses Follistatin (Homo sapiens) (UniProt P19883). As to the kind of experiment: follistatin binders on small-molecule microarrays, primary screen, biochemical, small-molecule microarray, 635/667 nm fluorescence (AID 1132). The note with it: FST binding, 635 nm fluorescence, higher = more signal.
Assay [6] has as its target Fibroblast growth factor 2 (Homo sapiens) (UniProt P09038). As to the kind of experiment: FGF2 binders on small-molecule microarrays, primary screen, biochemical, small-molecule microarray, 635/667 nm fluorescence (AID 1133). The note with it: small-molecule microarray binding, FGF2, fluorescence 635/667; higher = more signal.
A short description of assay [7]: mitochondrial membrane potential change in A549 cells, profiling panel, cell-based, JC-1 fluorescence, basal, 24 h, 100 nL (AID 1138).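 Also: A549 lung adenocarcinoma cells under basal conditions with no added stimulus; test concentration not given here.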 The conditions noted are these: higher = more signal.
In the next assay the test system is Lefty1. As to the kind of experiment: Lefty1 binders on small-molecule microarrays, primary screen, biochemical, small-molecule microarray, 635/667 nm fluorescence (AID 1139). The note with it: small-molecule microarray binding, fluorescence 635/667; higher = more signal.
The test system of assay [8] is wheat germ agglutinin (Triticum aestivum), Alexa647-labelled. As to the kind of experiment: wheat germ agglutinin binders on compound microarrays, profiling panel, artefact control for SMM control-protein annotation, biochemical, small-molecule microarray, 635/667 nm fluorescence (AID 1140).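 Also: score merges 667 nm feature emission with signal to noise over triplicate slides.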 The note with it: WGA-A647 binding, 635 nm fluorescence, higher = more signal.

Assay [9] deals with Luciferin 4-monooxygenase (Photinus pyralis) (UniProt P08659). As to the kind of experiment: firefly luciferase enzyme inhibitors, primary screen, biochemical, luminescence, purified enzyme, 2006 set (AID 1141).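 Also: cell-free assay with purified firefly luciferase at 100 ng per well in PBS; test concentration not given here.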 The note with it: SteadyGlo luminescence, 30 min, higher = more signal, called active from +8 up or from −8 down.
Luciferin 4-monooxygenase (Photinus pyralis), sequence (P08659 whole entry, looked up): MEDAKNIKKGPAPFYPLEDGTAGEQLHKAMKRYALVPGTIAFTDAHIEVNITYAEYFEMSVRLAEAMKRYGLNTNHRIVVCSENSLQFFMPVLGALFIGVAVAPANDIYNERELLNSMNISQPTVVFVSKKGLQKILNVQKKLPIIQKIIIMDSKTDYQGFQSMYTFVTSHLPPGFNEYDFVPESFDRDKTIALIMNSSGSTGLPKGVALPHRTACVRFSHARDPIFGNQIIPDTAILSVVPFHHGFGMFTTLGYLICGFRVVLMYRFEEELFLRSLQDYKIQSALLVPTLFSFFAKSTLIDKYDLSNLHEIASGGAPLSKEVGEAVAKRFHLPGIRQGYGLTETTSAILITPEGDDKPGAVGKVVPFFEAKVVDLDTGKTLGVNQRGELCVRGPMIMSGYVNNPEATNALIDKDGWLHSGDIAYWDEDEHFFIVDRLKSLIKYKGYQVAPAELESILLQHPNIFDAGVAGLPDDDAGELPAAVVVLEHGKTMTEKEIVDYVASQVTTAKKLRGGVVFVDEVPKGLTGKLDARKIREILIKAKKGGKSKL
In assay [10] the test system is Wnt5a (protein binding on small-molecule microarray). The experiment in a line: Wnt5a binders on small-molecule microarray, primary screen, biophysical, 635/667 nm fluorescence (AID 1142).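 Also: fluorescence read at 667 nm with signal to noise per printed feature.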 The conditions noted are these: 635 nm fluorescence, higher = more signal.
Assay [11] in a line: cell viability in Huh7 cells, primary screen, cytotoxicity control for HCV replication inhibitor project, CellTiter-Glo luminescence, basal, 48 h (AID 1143).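 Also: Huh7 hepatoma cells carrying a hepatitis C replication reporter with no stimulus; test concentration not given here.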 The conditions noted are these: Huh7 HCV replicon, higher = more signal, called active from +8 up or from −8 down. A general note: In ATP-based viability assays light output follows the ATP content of the culture.
A short description of assay [12]: P. aeruginosa biofilm formation inhibitors, primary screen, PAO1 strain, BacTiter-Glo luminescence, LB-PBS (AID 1144). The note with it: 12 h, higher = more signal.
A short description of assay [13]: CREB reporter modulators without forskolin, primary screen, cell-based, PC12, CRE-LacZ reporter, unstimulated (AID 1145). The conditions noted are these: no forskolin, luminescence, 4.5 h, higher = more signal, called active from +8 up or from −8 down.
Assay [14] can be described thus: CREB reporter modulators under forskolin, primary screen, cell-based, PC12, CRE-LacZ reporter, forskolin-stimulated (AID 1146).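 Also: PC12 cells with 6xCRE LacZ reporter stimulated by forskolin 10 µM; beta-galactosidase reporter signal reflecting CREB driven transcription.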 The conditions noted are these: luminescence, 4.5 h, higher = more signal, called active from +8 up or from −8 down.
The target of assay [15] is Streptavidin (Streptomyces avidinii) (UniProt P22629). The experiment in a line: streptavidin binders on small-molecule microarray, primary screen, artefact control for SMM compound annotation, biophysical, 635/667 nm fluorescence (AID 1147).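 Also: signal reflects streptavidin binding to arrayed compounds as a control protein.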 The conditions noted are these: streptavidin binding, higher = more signal.
Streptavidin (Streptomyces avidinii), sequence (P22629 whole entry, looked up): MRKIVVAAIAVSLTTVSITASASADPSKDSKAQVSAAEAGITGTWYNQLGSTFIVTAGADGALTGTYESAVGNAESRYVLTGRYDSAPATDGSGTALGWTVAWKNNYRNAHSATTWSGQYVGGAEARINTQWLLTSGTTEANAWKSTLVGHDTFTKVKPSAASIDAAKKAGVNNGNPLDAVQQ
A short description of assay [16]: small-molecule binders of probe aInhba, primary screen, biochemical, small-molecule microarray, 635/667 nm fluorescence (AID 1148).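 Also: score merges 667nm spot fluorescence with signal-to-noise for antibody binding to printed compounds.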 The conditions noted are these: higher = more signal.
Assay [17] deals with Torsin-1A (Homo sapiens) (UniProt O14656). The experiment in a line: torsin A binders from cell lysate, primary screen, small-molecule microarray, wild-type, 635/667 nm (AID 1149). The conditions noted are these: COS7 hTOR1A-WT lysate, 635 nm fluorescence, higher = more signal.
Torsin-1A (Homo sapiens), sequence (O14656 whole entry, looked up): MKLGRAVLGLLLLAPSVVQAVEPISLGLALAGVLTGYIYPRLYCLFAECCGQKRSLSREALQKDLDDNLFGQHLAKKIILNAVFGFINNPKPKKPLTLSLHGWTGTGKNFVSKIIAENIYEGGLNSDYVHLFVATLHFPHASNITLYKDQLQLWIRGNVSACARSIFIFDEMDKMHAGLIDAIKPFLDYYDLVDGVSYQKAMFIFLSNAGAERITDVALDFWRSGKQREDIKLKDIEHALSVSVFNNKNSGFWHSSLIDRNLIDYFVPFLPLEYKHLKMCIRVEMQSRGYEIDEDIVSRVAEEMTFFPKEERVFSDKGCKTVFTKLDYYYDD
For assay [18] the target is unchanged. As to the kind of experiment: small-molecule binders of mutant TOR1A in lysate, primary screen, cell lysate, small-molecule microarray, COS7 lysate, 635/667 nm fluorescence (AID 1150).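 Also: score pools 667 nm emission and signal to noise measuring lysate protein binding.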 The conditions noted are these: COS7 hTOR1A mutant lysate, 635 nm fluorescence, higher = more signal.
For assay [19], the system named is Sonic hedgehog protein (Shh). The experiment in a line: small-molecule binders of Shh protein, primary screen, biochemical, small-molecule microarray, 635/667 nm fluorescence (AID 1151).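 Also: Shh protein binding to compounds spotted on small-molecule microarray slides; score combines spot fluorescence intensity with signal-to-noise across triplicate slides.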 The conditions noted are these: small-molecule microarray binding, 635 nm fluorescence; higher = more signal.

Follistatin (Homo sapiens), sequence (P19883 whole entry, looked up): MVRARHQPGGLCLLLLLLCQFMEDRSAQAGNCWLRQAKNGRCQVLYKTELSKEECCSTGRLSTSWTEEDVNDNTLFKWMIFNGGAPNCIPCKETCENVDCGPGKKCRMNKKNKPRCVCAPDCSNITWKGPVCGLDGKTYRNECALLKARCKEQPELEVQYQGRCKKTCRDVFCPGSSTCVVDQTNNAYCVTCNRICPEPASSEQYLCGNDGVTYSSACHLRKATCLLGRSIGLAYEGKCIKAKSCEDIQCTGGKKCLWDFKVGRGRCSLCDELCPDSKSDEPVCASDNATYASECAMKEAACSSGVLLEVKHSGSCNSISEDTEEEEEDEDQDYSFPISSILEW
Fibroblast growth factor 2 (Homo sapiens), sequence (P09038 whole entry, looked up): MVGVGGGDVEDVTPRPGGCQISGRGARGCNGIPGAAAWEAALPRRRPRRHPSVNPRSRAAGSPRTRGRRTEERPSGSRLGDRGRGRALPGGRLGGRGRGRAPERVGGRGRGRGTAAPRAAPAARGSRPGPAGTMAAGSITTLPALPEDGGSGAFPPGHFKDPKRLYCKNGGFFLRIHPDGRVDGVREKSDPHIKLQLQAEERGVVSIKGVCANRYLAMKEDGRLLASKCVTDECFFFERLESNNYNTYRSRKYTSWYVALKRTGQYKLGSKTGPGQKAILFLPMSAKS

On to `CCN1C(=O)[C@H]2[C@H]3[C@H](O)[C@H](O)CC(=NNC(=O)OCc4ccc(OC)cc4)[C@@H]3CC[C@H]2C1=O`, for which the composite z-score in assay [1] was 0.0221; in [2], -0.562; in assay [3], 0.0875; in assay [4], -0.193; in [5], -0.735; in assay [6] it was 0.193. Further, the composite z-score in the assay with Lefty1 was -0.524; in assay [8], 0.0083; in [10] it was -0.0453; in assay [15], -0.0023; in assay [16], -0.0521; in the assay with Torsin-1A (Homo sapiens) [17], -1.18. The composite z-score was -0.703 in the assay with Torsin-1A (Homo sapiens) [18] and -1.17 in [19]. Moreover, the z-score in assay [7] was -0.0338; in assay [9] it was -0.207 (inactive); in [11] it was 0.821 (inactive); in [12], -0.409 (inactive); in [13], -0.291 (inactive); in assay [14], -0.523 (inactive).
As for `CC(C)=CCCC(C)=CCON=C1C[C@@H](O)[C@@H](O)[C@@H]2[C@@H]3C(=O)N(C4CCCCC4)C(=O)[C@@H]3CC[C@@H]12`, the composite z-score in assay [1] is -0.216; in [2], 0.0286; in assay [3] it was 0.0165; in assay [4] it was -0.229; in assay [5], 0.831; in assay [6], 0.417. In addition, the composite z-score is 0.791 in the assay with Lefty1; -0.0783 in [8]; 0.24 in assay [10]; -0.0037 in assay [15]; -0.0719 in assay [16]; 0.184 with Torsin-1A (Homo sapiens) [17]. Besides, the figures for the composite z-score (with Torsin-1A (Homo sapiens) [18]; in [19]) were 0.288 and 1.08, respectively. Besides, the z-score is -0.64 in assay [7]; 0.335 (inactive) in assay [9]; -0.592 (inactive) in assay [11]; 0.233 (inactive) in assay [12]; 0.517 (inactive) in assay [13]; 0.13 (inactive) in assay [14].
For the molecule `CCOC(=O)C1=NO[C@@]2(C=C(Br)C3(OCCCO3)[C@H]3O[C@H]32)C1`, the composite z-score was 0.968 in [1]; 0.228 in assay [2]; 0.0306 in assay [3]; 0.982 in assay [4]; 1.43 in [5]; 1.14 in assay [6]. The composite z-score was 1.04 with Lefty1; 0.818 in assay [8]; 0.4 in assay [10]; 1.45 in [15]; -0.0313 in [16]; 0.712 in the assay with Torsin-1A (Homo sapiens) [17]. Also, the composite z-score with Torsin-1A (Homo sapiens) [18] was found to be 0.332; in [19] it was 0.959. Also, the z-score in [7] was -0.0326; in assay [9] it was -0.279 (inactive); in [11] it was 0.164 (inactive); in assay [12] it was 0.208 (inactive); in assay [13] it was -0.258 (inactive); in [14], 0.572 (inactive).
On to `CO[C@@H]1COC(=O)CC=C[C@H](C)[C@H](OC)COC(=O)[C@H](C)NC(=O)CC=C[C@H]1C`, for which the composite z-score is -0.347 in [1]; -1.35 in assay [2]; -0.289 in assay [3]; -0.394 in assay [4]; 1.41 in [5]; 0.628 in assay [6]. Also, the composite z-score was 1.64 with Lefty1; -0.54 in assay [8]; -0.0631 in [10]; -0.369 in [15]; -0.133 in [16]; 1.57 with Torsin-1A (Homo sapiens) [17]. For the same molecule, the composite z-score was found to be 0.63 with Torsin-1A (Homo sapiens) [18] and 2.09 in assay [19]. Also, the z-score in [7] was 0.239; in [9], -0.304 (inactive); in assay [11] it was -0.0558 (inactive); in assay [12] it was 0.938 (inactive); in assay [13], 0.159 (inactive); in assay [14], -0.463 (inactive).
Take `COC(=O)CC=C[C@@H](C)[C@H](OCc1cccc(-c2ccccc2)c1)C1CCCCC1`: the composite z-score in assay [1] was -0.791; in assay [2], -0.46; in assay [3], -0.0125; in assay [4] it was -0.14; in assay [5], 0.768; in assay [6], -0.226. Further, the composite z-score in the assay on Lefty1 was 0.0133; in [8], 0.534; in assay [10] it was -0.106; in assay [15], 1.85; in assay [16], -0.176; with Torsin-1A (Homo sapiens) [17], 0.439. In addition, the composite z-score in the assay with Torsin-1A (Homo sapiens) [18] is -0.17; in assay [19], 0.412. The z-score in [7] was 0.237; in assay [9] it was -0.0245 (inactive); in assay [11], -0.44 (inactive); in assay [12], 0.125 (inactive); in [13] it was 0.68 (inactive); in assay [14] it was -0.198 (inactive).
